# Paper PMC4336329 (PLoS ONE, 2015)
# Screen size: about 310,000 compounds; about 14,000 (4.5%) showed an effect of 50% or more. The effect is printed as a negative number. For the sample, strong results were picked, then their nearest neighbours and some compounds at random.
# Molecular target: human ether-à-go-go-related gene (hERG) potassium channel (human, UniProt Q12809)
# Test: primary screen, population patch clamp on CHO cells stably expressing hERG; higher = less effect of the substance
# 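Note: peak tail current of the secondary pulse compared with the same well before compound.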
# Chain of human ether-à-go-go-related gene (hERG) potassium channel (Q12809 whole entry, looked up): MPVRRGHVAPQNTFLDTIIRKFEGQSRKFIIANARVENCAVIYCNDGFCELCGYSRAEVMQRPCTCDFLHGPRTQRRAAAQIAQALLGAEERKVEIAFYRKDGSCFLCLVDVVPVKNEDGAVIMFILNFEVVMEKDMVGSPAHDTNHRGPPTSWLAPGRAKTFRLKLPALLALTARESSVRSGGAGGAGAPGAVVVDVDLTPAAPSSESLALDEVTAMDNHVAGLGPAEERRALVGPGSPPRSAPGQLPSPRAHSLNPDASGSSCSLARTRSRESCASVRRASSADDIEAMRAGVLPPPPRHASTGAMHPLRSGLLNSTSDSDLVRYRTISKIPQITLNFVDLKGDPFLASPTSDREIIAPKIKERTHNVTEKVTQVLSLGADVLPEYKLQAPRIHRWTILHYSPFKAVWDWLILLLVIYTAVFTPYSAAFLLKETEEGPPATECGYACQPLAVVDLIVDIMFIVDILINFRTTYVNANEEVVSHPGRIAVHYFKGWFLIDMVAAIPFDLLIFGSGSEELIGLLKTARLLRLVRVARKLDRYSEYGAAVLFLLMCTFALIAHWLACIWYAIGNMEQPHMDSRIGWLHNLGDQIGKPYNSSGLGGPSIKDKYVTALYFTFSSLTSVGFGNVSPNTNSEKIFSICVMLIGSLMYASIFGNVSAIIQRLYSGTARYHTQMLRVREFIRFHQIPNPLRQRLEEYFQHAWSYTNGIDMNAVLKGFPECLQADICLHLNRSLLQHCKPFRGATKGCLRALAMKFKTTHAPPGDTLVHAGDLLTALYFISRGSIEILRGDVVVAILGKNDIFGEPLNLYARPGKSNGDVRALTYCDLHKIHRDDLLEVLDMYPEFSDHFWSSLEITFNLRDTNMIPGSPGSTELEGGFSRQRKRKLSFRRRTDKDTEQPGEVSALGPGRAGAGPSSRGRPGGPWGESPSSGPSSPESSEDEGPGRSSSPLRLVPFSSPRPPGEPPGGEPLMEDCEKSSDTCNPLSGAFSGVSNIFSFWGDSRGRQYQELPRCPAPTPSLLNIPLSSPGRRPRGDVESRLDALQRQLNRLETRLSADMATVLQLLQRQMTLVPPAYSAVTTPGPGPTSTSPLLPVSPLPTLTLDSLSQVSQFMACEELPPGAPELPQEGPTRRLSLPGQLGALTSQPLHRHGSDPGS
row,SMILES,"hERG current change (%, negative = inhibition) at 10uM [%]"
1,CN(Cc1nccn1C)C(=O)C1CCC(=O)N(CCc2ccc(Cl)cc2)C1 (stereo not drawn),-53.8
2,CCN1CCN(c2ccc(S(=O)(=O)N3CCOCC3)cc2NC(=O)/C=C/c2ccc([N+](=O)[O-])cc2)CC1,-71.8
3,O=C(Cc1ccc(Cl)cc1)Nc1ccc(CN2CCCCC2)cc1,-64.9
4,Cl.O=C(OC[C@@H]1CCCN2CCCC[C@H]12)c1cc2ccccc2oc1=O,-50.1
5,Cl.N=c1sccn1CC(=O)Nc1ccc(S(=O)(=O)N2CCOCC2)cc1,-5.32
6,CCOc1cc(N2CCOCC2)c(OCC)cc1NC(=O)CSc1ccccc1C(=O)O,5.72
7,CC(=O)Cc1ccccc1OC(=O)c1ccco1,23.6
8,CC(C)(C)C(=O)Cn1c(=O)n(-c2ccc(F)cc2F)c(=O)c2sccc21,4.28
9,Cc1ccccc1NC(=O)N1CCC(C(=O)c2ccc(F)cc2)CC1,-16.3
10,O=C(Nc1ccccc1SCC1CSc2nc3ccccc3c(=O)n21)c1cccc(Cl)c1 (stereo not drawn),-75.5
11,CC(C)OC(=O)NCCOC(=O)Nc1ccccc1Cl,21.6
12,COC(=O)c1c(NC(=O)c2ccccc2F)sc2c1C(C(=O)OC)CC2 (stereo not drawn),9.38
13,O=C(CS(=O)(=O)c1ccccc1)Nc1nc(-c2ccccc2)cs1,-51.9
14,O=C(NCc1cccnc1)c1ccc(COc2ccc(Cl)cc2)cc1,-58.6
15,CCOC(=O)N1CCN(C(=O)COc2cccc3c2CCN(Cc2ccccc2F)C3=O)CC1,-31.4
16,COc1cc(OC)cc(-c2n[nH]c(=S)n2-c2ccc3c(c2)OCO3)c1,15.4
17,CCN(CC)S(=O)(=O)c1cccc(-c2nnc(SCC(=O)c3ccc(Cl)s3)n2C)c1,-52.7
18,CCN(CC)CCSc1nc2ccccc2n1Cc1ccccc1.Cl,-74.1
19,CCc1cc(=O)[nH]c(SCCC(F)=C(F)F)n1,27.7
20,COCCCNCC(=O)Nc1ccc(OC(F)(F)F)cc1.Cl,-30
21,COc1cccc(C2C(C(=O)c3sc(C)nc3C)=C(O)C(=O)N2CCN2CCOCC2)c1 (stereo not drawn),10.8
22,COc1ccccc1NS(=O)(=O)c1ccc2c(c1)NC(=O)CC(=O)N2,14.5

row,SMILES,"hERG current change (%, negative = inhibition) at 10uM [%]"
1,CC(=O)N1CCN(c2ccc(NC(=O)c3ccc([N+](=O)[O-])cc3Cl)cc2)CC1,-8.49
2,COc1ccc(CN2CCN(CCc3ccccc3)C(CCO)C2)cc1Cn1cncn1 (stereo not drawn),-35.8
3,Cc1ccc(C)c2sc(N)nc12,22.6
4,O=C(NCc1ccccc1)c1ccc2nnsc2c1,-1.17
5,Cc1sc2ccccc2[n+]1CC(=O)c1ccccc1.[Br-],18.7
6,Cc1cccc(OCC(=O)N/N=C\c2cc3c(cc2[N+](=O)[O-])OCO3)c1C,-7.82
7,COc1ccc(C)cc1S(=O)(=O)N(C)CC(=O)N1CCC(C)CC1,22.8
8,CC(C)N1CCN(Cc2cnc(-c3ccccc3)s2)CC1CCO (stereo not drawn),-9.9
9,CN(C1CCCCC1)S(=O)(=O)c1cccc(C(=O)Nc2ccccn2)c1,-53.7
10,CC1CCN(C2=NC(=O)/C(=C/c3cccc(O)c3)S2)CC1,-18.5
11,O=C1CSC(c2ccccc2)N1CCc1ccccc1 (stereo not drawn),1.82
12,COc1ccc(C2N(C(=O)c3ccccc3)CCN2C(=O)c2ccc(C)cc2)cc1 (stereo not drawn),-24.9
13,CCOC(=O)N1CCN(CC(O)COc2cc(C)cc(C)c2)CC1.Cl (stereo not drawn),-12.7
14,CN1C(C(=O)NCc2ccc(OC(F)(F)F)cc2)CC2Cn3c(nc4ccccc43)C21 (stereo not drawn),-78.7
15,Cl.Oc1ccc(Nc2nc(N3CCCC3)c3ccccc3n2)cc1,-70.2
16,Cc1nc2ccc3nc(NC(=O)c4ccc5c(c4)OCCO5)sc3c2s1,2.9
17,O=C(Cn1c(=O)n(CCC(=O)N2CCCCC2)c(=O)c2sccc21)NCc1ccccc1,5.68
18,CCCn1c2ccccc2c2cnn(CC(=O)N3CCOCC3)c(=O)c21,-13.7
19,CC(C)N1CCN(Cc2ccncc2)CC1CCO (stereo not drawn),4.5
20,Cc1cc(C)c2cc(CN(CCN3CCCC3)C(=O)Nc3ccc(F)cc3)c(=O)[nH]c2c1,-74.4
21,Cc1sc2nc(SC3CCOC3=O)n(Cc3ccccc3)c(=O)c2c1C (stereo not drawn),-9.22
22,CC(=O)N(Cc1nc2sc(C)c(C)c2c(=O)[nH]1)C1CCCC1,21.8

row,SMILES,"hERG current change (%, negative = inhibition) at 10uM [%]"
1,Clc1ccc(CSc2nnc3c(n2)[nH]c2ccccc23)cc1,-1.62
2,CCOC(=O)c1c(C)c(C(=O)Nc2ccc(N(C)C)cc2)c(C)n1CC,-1.83
3,CC(C)NC(=O)c1ccccc1NC(=O)C1CC(=O)N(C(C)C)C1 (stereo not drawn),42.9
4,CCOc1ccc2c(c1)N(C(=O)CN1C(=O)CCC1=O)C(C)(C)C=C2C,-22.8
5,O=C(c1cc2ccccc2o1)N1CCCCCC1,-5.92
6,Cc1ccc(-n2c(SCC(=O)Nc3nccs3)nc3c(c2=O)SCC3)cc1,0.0407
7,CN(Cc1cn(C)nc1-c1ccccc1F)CC1CCN(Cc2ccccc2)CC1,-15.6
8,Cc1cc(F)ccc1S(=O)(=O)Nc1ccc(C(=O)N2CCCCCC2)cc1,-27.6
9,CC(C)CCN1C(=O)c2ccccc2C1C(=O)NCc1cccnc1 (stereo not drawn),-16.1
10,CN(CCc1ccccn1)C(=O)Nc1ccc(C(C)(C)C)cc1,-19.3
11,CCOC(=O)C1(Cc2ccc(OC)cc2)CCN(C(=O)CCn2cccn2)CC1,-7.25
12,COc1ccc(CCNC(=O)c2cccc3ccccc23)cc1OC,7.77
13,COc1ccc(/C=C(/NC(=O)c2ccco2)C(=O)Nc2ccc(C(=O)O)cc2)cc1,9.11
14,CC(c1ccc(F)cc1)n1c(-c2ccc3ccccc3n2)n[nH]c1=S (stereo not drawn),18.1
15,COCc1ccc(CN2CCCC(C(=O)Nc3ccc(-c4cccc(OC)c4)cc3)C2)o1 (stereo not drawn),-0.711
16,COc1ccc(CN2CCN(Cc3ccc4ccccc4c3)CC2)cc1OC.O=C(O)C(=O)O,-67
17,O=C(CN1C(=O)NC(c2ccccc2)(c2ccccc2)C1=O)N1CCOCC1,0.969
18,COc1cc(/C=C/C(=O)OCC(=O)Nc2sc3c(c2C#N)CCC(C)C3)ccc1OCC#N (stereo not drawn),12.1
19,CC(C)(C)C(=O)CNS(=O)(=O)c1ccc(S(=O)(=O)NC2CC2)cc1,12.3
20,COc1nc(-c2ccc(Cl)cc2)nnc1C,2.25
21,Cc1noc(C)c1C(=O)Nc1ccccc1C(=O)NCCc1ccccc1,8.93
22,Cc1sc(-c2ccncc2)nc1OC(=O)c1cc(Cl)cc(Cl)c1,10.2

row,SMILES,"hERG current change (%, negative = inhibition) at 10uM [%]"
1,c1ccc(CNc2nc3ccccc3n3cnnc23)nc1,0.696
2,CCc1cccc(C)c1NC(=O)Cn1nc(C)n2cccc2c1=O,22.9
3,CCCCC/C=C/C1=CC(=O)C[C@H](c2ccc(Cl)cc2)C1,-47.4
4,Cc1ccc(C(=O)NCC(=O)OCC(=O)c2ccccc2)s1,-12.6
5,O=C(NCCc1ccc(F)cc1)NC12CC3CC(CC(C3)C1)C2,-13.4
6,NC(=O)C(c1ccccn1)c1ncc(C(F)(F)F)cc1Cl (stereo not drawn),11.7
7,COc1cccc(C(=O)N2CCC(n3nccc3NC(=O)CCOc3ccccc3)CC2)c1,-0.0371
8,COc1ccc(CNC(=O)CN(Cc2ccc(F)cc2)C(=O)c2csnn2)cc1,-70.4
9,Cc1nc2c([nH]1)C1(CCN(Cc3ccccc3)CC1)C(C#N)=C(N)O2.Cl,-52.5
10,Cc1nc(-c2cccc(NC(=O)c3cccs3)c2)cs1,-23.3
11,O=C(NCc1ccc(OC(F)(F)F)cc1)C1CC2Cn3c(nc4ccccc43)C2N1c1ccccc1 (stereo not drawn),-61.3
12,Cc1nn(C2CCS(=O)(=O)C2)c(Cl)c1/C=C/C(=O)OCC(=O)c1cc(C)n(-c2ccc(F)cc2)c1C (stereo not drawn),4.11
13,COc1ccc(CC(=O)Nc2cc(C)ccn2)cc1,6.87
14,CCOc1ccc(NC(=O)CCN2CCN(S(=O)(=O)c3ccc(F)cc3)CC2)cc1,-16.5
15,CN1CCN(c2c(N)c(=O)oc3ccccc23)CC1,-45.2
16,Cc1nc(SCC(=O)Nc2ccc(C)c(F)c2)c2oc3ccccc3c2n1,4.4
17,O=C(CN(Cc1ccccc1F)C(=O)c1csnn1)NCc1ccc2c(c1)OCO2,-22
18,Cc1nc(N2CCN(S(=O)(=O)c3ccc(Br)cc3)CC2)c2c(C)c(C)sc2n1,-10.7
19,CC(NC(=S)NC1CCCCC1)C(c1cccs1)N1CCOCC1 (stereo not drawn),-0.732
20,CC(C)Cn1c(SCC(=O)N(C)C2CCS(=O)(=O)C2)nc2cc(Cl)ccc2c1=O (stereo not drawn),-31.5
21,CCc1nn(C(C)C(=O)N2CCN(c3ccccc3)CC2)c(=O)c2cc3occc3n12 (stereo not drawn),-25.3
